ELG1 repair inh: qHTS screen for small molecules that inhibit ELG1-dependent DNA repair in human embryonic kidney (HEK293T) cells expressing luciferase-tagged ELG1 | HEK293T ELG1-luciferase reporter, luminescence, 16 h; DNA damage induced by 5-fluorouridine | Potency, µM (top dose mostly 46.1 µM), inactives show at the top dose activity change, negative = inhibition, hits mostly inhibitors | 330,000 compounds, 2.3% hits | AID 504467, 2011; note: potency is the fitted concentration of half-maximal effect; nearly all actives have a fitted effect of over 55% in size
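Quantitative HTS, concentration-response format. 2,000 cells/well co-treated with 5-fluorouridine and compound, 16 hr in 5% CO2 at 37 °C; ONE-Glo luminescence read after 30 min.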
TDP1 cell CPT: qHTS for Inhibitors of human tyrosyl-DNA phosphodiesterase 1 (TDP1): qHTS in cells in presence of CPT; Potency, µM (series often up to 46.2 µM), for inactives: top-dose activity change, negative = growth inhibition, most hits filed as inhibitors; chicken DT40 Tdp1-/-;hTDP1 cells + 20 nM CPT, ATP luminescence, 48 h; 420,000 compounds, 12% hits; note: potency is the fitted concentration of half-maximal effect; nearly all actives have a fitted effect of over 55% in size
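Chicken DT40 Tdp1-/- cells complemented with human TDP1, 400 cells/well, exposed to compounds plus 20 nM camptothecin for at least 48 h at 37 C; viability read as ATP content by CellTiter-Glo luminescence.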
IL-1B inflam inh: qHTS for Inhibitors of Inflammasome Signaling: IL-1-beta AlphaLISA Primary Screen; THP-1 LPS/ATP IL-1B secretion, AlphaLISA, 16 h; stronger effect = lower value; activity change, % at 57.5 µM; 360,000 compounds, 4.7% hits; in the data active = activity change below about -50%; inconclusive = mostly about -30% to -49%
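THP-1 cells pretreated 1 hr with compounds (up to 57.5 uM final), then stimulated with LPS (250 ng/mL final) plus ATP (1.25 mM final); secreted IL-1B measured by AlphaLISA after 16 hr, decreased signal indicating inhibition.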
HT1080 IDH1KD tx: qHTS for induction of synthetic lethality in tumor cells producing 2HG: qHTS for the HT-1080-IDH1KD cell line; HT-1080 IDH1 knockdown viability, ATP luminescence, 48 h; Potency, µM (top dose mostly 46.1 µM), for the others: at the top dose activity, negative = toxicity, hits mostly cytotoxic; 360,000 compounds, 2% hits; AID 686971, 2013;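 note: potency is the fitted concentration of half-maximal effect; 0% = DMSO wells and -100% = cell-free medium wells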
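CellTiter-Glo luminescence after 48 h compound exposure at 37 degrees C of IDH1-knockdown HT-1080 cells in 5% FBS RPMI. %Activity scaled between DMSO wells and cell-free media wells, with curves fitted and assigned curve classes.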
TDP1 cell noCPT: qHTS for Inhibitors of human tyrosyl-DNA phosphodiesterase 1 (TDP1): qHTS in cells in absence of CPT; DT40 Tdp1-/- hTDP1 cells, no CPT, ATP luminescence, 48 h; Potency, µM (titrated, usually from 46.2 µM), inactives show at the top dose activity change, negative = growth inhibition, hits mostly inhibitors; 420,000 compounds, 15% hits; AID 686978, 2013; note: potency is the fitted concentration of half-maximal effect; nearly all actives have a fitted effect of over 55% in size
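Readout: luminescence from CellTiter-Glo after 30 min in the dark at RT. Cells: DT40 Tdp1-/- with stable hTDP1, 400/well. Exposure: compounds alone, ≥48 hr, 37 °C.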
HT1080-NT tox: qHTS for induction of synthetic lethality in tumor cells producing 2HG: qHTS for the HT-1080-NT fibrosarcoma cell line. HT-1080-NT fibrosarcoma viability, CellTiter-Glo ATP luminescence, 48 h. Potency, µM (highest dose often 46.1 µM), without a hit: at the highest dose activity, negative = less viability, actives largely listed as cytotoxic. 360,000 compounds, 1.6% hits. AID 686970, 2013;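 note: NT is the 2HG producing partner of a matched IDH1 knockdown line; potency is the fitted concentration of half-maximal effect; 0% = DMSO-treated cells and -100% = media-only wells without cells; nearly all actives have a fitted effect of over 55% in size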
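Luminescent CellTiter-Glo readout after 48 hours of compound exposure at 37 degrees C defined viability of HT-1080-NT cells. Activity was normalized to DMSO wells and cell-free media wells; concentration-response curves were fitted and assigned curve classes.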
Active calls of the source: *; ? = inconclusive; nt = no result given; [ ] = remark or other dose. This is a sample that favours compounds with a hit; in the whole collection about 19% have one here. Unless noted, calls come from the whole dose curve; as a rule, active = well fitted curve in the direction sought with a large enough effect; inconclusive = small, poorly fitted or top-dose-only effect, or another doubt; inactive = no such curve, though single readings can be large; an effect the other way counts as inactive or inconclusive. Unless noted, % is set by controls: 0 for no effect and ±100 for the full control effect.

SMILES	ELG1 repair inh	TDP1 cell CPT	IL-1B inflam inh	HT1080 IDH1KD tx	TDP1 cell noCPT	HT1080-NT tox
CCOC(=O)C1CCN(C(=O)c2cc3ccc4ccc(C)[nH]c4c3n2)CC1	nt	18µM*	nt	nt	21µM*	nt
COc1cnc(-c2ccccc2)nc1Oc1ccccc1C	?	?	12	-4%	?	0%
O=C(CCCCCn1c(SCc2ccncc2)nc2ccccc2c1=O)NCc1ccco1	18µM*	?	?	11µM*	?	?
Cc1nn(-c2ccc(N3CCOCC3)nn2)c(C)c1CCC(=O)NCc1ccc(OC(C)C)cc1	nt	-29%	nt	nt	-23%	nt
O=C(NCc1ccccc1)c1cc(C2CCCCN2C(=O)c2ccccc2)on1 (stereo unspecified)	nt	18µM*	45	-5%	13µM*	3%
CCC1=C(c2ccc(C)cc2)S(=O)(=O)N=C1N1CCC(C(=O)NCc2ccc(N(C)C)cc2)CC1	nt	18µM*	nt	nt	23µM*	nt
Cc1ccc(Cc2nc3ccccc3n2C(CCc2ccccc2)c2nc3ccccc3[nH]2)cc1 (stereo unspecified)	nt	?	-69*	-2%	18µM*	-5%
COc1ccc(CCN2CCCn3c2nc2c3c(=O)n(C)c(=O)n2C)cc1OC	-13%	?	44	-10%	-16%	-1%
COc1cccc(N2CCN(c3ncnc4c3c(-c3ccccc3)cn4-c3cccc(C(F)(F)F)c3)CC2)c1	nt	-15%	nt	nt	?	nt
C[C@H](CO)N1C[C@H](C)[C@H](CN(C)Cc2ccncc2)Oc2ccc(NC(=O)Nc3ccc(C(F)(F)F)cc3)cc2CC1=O	?	3.3µM*	-10	?	4.6µM*	?
Cc1cc(NC(=O)CSc2nc3ccccc3c(=O)n2-c2ccccc2)no1	?	-7%	6	4%	-8%	-3%
COc1ccc(-c2cc3c(=O)n(CC(=O)Nc4cccc(Cl)c4)nc(C)n3n2)cc1	22%	15µM*	4	-1%	?	-4%
CSCC(C)N1CCC(CO)(CCc2ccccc2)CC1 (stereo unspecified)	22%	-22%	-18	-4%	-21%	-4%
CCOc1ccc(S(=O)(=O)N/N=C2/CC(c3ccccc3)Oc3ccccc32)cc1 (stereo unspecified)	0%	?	0	-23%	16µM*	-5%
CC1=CC(C)C(=O)N(CCN2CCOCC2)C(C)=C1 (stereo unspecified)	nt	4%	2	8%	-6%	11%
O=C(Nc1cccc(Cl)c1Cl)c1cc(S(=O)(=O)N2CCC3(CC2)OCCO3)ccc1F	nt	?	nt	nt	23µM*	nt
COCCCN1C(=O)C(CC(=O)NCCCN(C)C)CC(C(=O)N2CCCCCC2)=C1C (stereo unspecified)	nt	-4%	21	0%	-10%	14%
CCc1nc2ccc(C(=O)NCCOc3ccc(OC)cc3)cn2c1N(C)Cc1ccc(OC)cc1	nt	?	-22	-3%	21µM*	?
Cc1cc2nc(/C(C#N)=C\c3ccc(-c4ccccc4C(=O)O)o3)[nH]c2cc1C	6%	1%	-20	28%	-15%	5%
N#Cc1c(F)cccc1N1CCN(Cc2ccc3c(c2)OCO3)CC1	?	16µM*	-14	-20%	?	-21%
Cc1ccc(-n2c(-c3ccccc3)nsc2=NC#N)cc1	nt	13µM*	nt	nt	?	nt
Cc1ccc(NC(=O)C(C)N2CCCc3ccccc32)cc1S(=O)(=O)N1CCOCC1 (stereo unspecified)	nt	-88%	-7	-5%	6.5µM*	-1%
COc1ccc(NC(=O)c2cc([N+](=O)[O-])ccc2O)cc1	?	8.2µM*	3	?	5.8µM*	21µM*
COc1cccc(OC)c1C(=O)Nc1nc2c(s1)CCc1ccccc1-2	nt	0%	nt	nt	-15%	nt
CCC(C)NC(=O)COC(=O)c1ccc(Cl)cc1O (stereo unspecified)	2%	0%	-12	12%	-1%	1%
SMILES	ELG1 repair inh	TDP1 cell CPT	IL-1B inflam inh	HT1080 IDH1KD tx	TDP1 cell noCPT	HT1080-NT tox
Clc1ccc(-c2cc3ncc4c(n3n2)-c2ccccc2OC4)cc1	nt	3%	nt	nt	-21%	nt
COc1cccc(Nc2ncc3nc(C)c(=O)n(C4CC4)c3n2)c1	nt	-12%	nt	nt	?	nt
CCCCCC(=O)OCc1ccc(C2=CC(=O)CC(C)(C)C2=O)cc1	nt	0%	-5	17%	-13%	6%
COc1ccccc1CNc1nc2cc(-c3sccc3C)sc2c(=O)n1C	nt	18µM*	-9	-1%	16µM*	14%
Cc1ccc(-c2nc(CS(=O)CC(=O)NCc3ccc4c(c3)OCO4)c(C)o2)cc1 (stereo unspecified)	10%	?	-12	-5%	16µM*	-1%
COc1cc(OC)cc(-c2cc3ncccc3cn2)c1	?	?	0	-21%	?	-3%
O=C(Nc1cccc(NC(=O)c2cccs2)c1)c1ccc2c(c1)OCO2	?	?	-77*	-22%	12µM*	2%
CC(C)CN(C(=O)COC(=O)c1cnc(Cl)c(Cl)c1)c1c(N)n(Cc2ccccc2)c(=O)[nH]c1=O	?	-24%	-96*	-6%	-10%	-2%
CCCc1nc2ccccc2c(=O)n1/N=C/c1ccc(O)cc1O	?	?	0	-17%	-21%	-14%
C[C@@H]1[C@H]2[C@@H](O[C@@H]3O[C@H](CO)[C@@H](O)[C@H](O)[C@H]3O)OC=C(C(=O)O)[C@H]2C[C@@H]1O	0%	7.3µM*	4	-3%	7.3µM*	?
CC(=O)N1c2ccc(S(=O)(=O)NCCC(=O)NCCc3ccc(Cl)cc3)cc2CC1C (stereo unspecified)	-25%	16µM*	16	-10%	?	-17%
Cc1ccccc1C(=O)Nc1ccc(C(=O)N/N=C/c2ccc(O)c(Br)c2)cc1	-19%	?	0	-14%	?	-19%
Cc1ccc(NS(=O)(=O)c2cccc(C(=O)NCC(c3ccc(F)cc3)N3CCOCC3)c2)cc1 (stereo unspecified)	?	29µM*	-51*	-27%	16µM*	?

Source: PubChem BioAssay (National Center for Advancing Translational Sciences (NCATS))
